A selection: hits, their analogues and other compounds. The true share with any hit is near 19%.
TDP1 cell noCPT: qHTS for Inhibitors of human tyrosyl-DNA phosphodiesterase 1 (TDP1): qHTS in cells in absence of CPT. DT40 Tdp1-/- hTDP1 cells, no CPT, ATP luminescence, 48 h. Potency, µM (series often up to 46.2 µM), for the others: at the highest dose activity change, negative = growth inhibition, actives largely listed as inhibitors. actives 15% (n = 420,000). AID 686978, 2013; further: nearly all actives have a fitted effect of over 55% in size
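Camptothecin absent (DMSO only). Human TDP1-complemented DT40 knockout cells, 400 cells/well, 37 °C for minimum 48 hr; ATP measured via CellTiter-Glo, 30 min dark incubation, luminescence.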
TDP1 cell CPT: DT40-hTDP1 cell growth loss with CPT; chicken DT40 Tdp1-/-;hTDP1 cells + 20 nM CPT, ATP luminescence, 48 h; Potency, µM (highest dose often 46.2 µM), without a hit: at the highest dose activity change, negative = growth inhibition, usual class: inhibitors; actives 12% (n = 420,000); AID 686979; further: nearly all actives have a fitted effect of over 55% in size
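Chicken DT40 Tdp1-/- cells complemented with human TDP1, 400 cells/well, exposed to compounds plus 20 nM camptothecin for at least 48 h at 37 C; viability read as ATP content by CellTiter-Glo luminescence.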
TDP1 inh: blocks human tyrosyl-DNA phosphodiesterase 1 | recombinant TDP1, AlphaScreen DNA substrate cleavage | Potency, µM (titrated, usually from 130 µM), for the others: at the top dose activity change, negative = inhibition, most hits filed as inhibitors | actives 0.28% (n = 350,000) | AID 485290; further: nearly all actives have a fitted effect of over 40% in size
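Recombinant E. coli-expressed Tdp1 (1 nM) preincubated with compound 15 min at RT, then 5'-biotin/3'-phosphotyrosine-FITC DNA substrate (15 nM) added for 5 min. AlphaScreen beads (10 ug/ml) added, 10 min RT; tyrosine-FITC cleavage read as signal loss.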
Gal4-VP16 FLuc: Gal4-VP16 reporter inhibition counter-screen. Potency, µM (highest dose often 53.6 µM), without a hit: at the highest dose activity, negative = inhibition, most hits filed as inhibitors. AID 2546. actives 3.5% (n = 310,000). Drosophila S2 Gal4-VP16 UAS-luciferase, luminescence, 20 h;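 further: Gal4-VP16 expression switched on by copper sulfate through the metallothionein promoter; nearly all actives have a fitted effect of over 50% in size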
RORgamma inh: blocks mouse ROR gamma transcriptional activity. AID 2551. Potency, µM (top dose mostly 53.6 µM), for inactives: at the highest dose activity change, negative = inhibition, usual class: inhibitors. actives 5.4% (n = 310,000). Drosophila S2 Gal4-RORgamma UAS-luciferase reporter, 20 h. P51450; further: nearly all actives have a fitted effect of over 60% in size
Target sequence (P51450 whole entry, looked up, the tested form may be a part): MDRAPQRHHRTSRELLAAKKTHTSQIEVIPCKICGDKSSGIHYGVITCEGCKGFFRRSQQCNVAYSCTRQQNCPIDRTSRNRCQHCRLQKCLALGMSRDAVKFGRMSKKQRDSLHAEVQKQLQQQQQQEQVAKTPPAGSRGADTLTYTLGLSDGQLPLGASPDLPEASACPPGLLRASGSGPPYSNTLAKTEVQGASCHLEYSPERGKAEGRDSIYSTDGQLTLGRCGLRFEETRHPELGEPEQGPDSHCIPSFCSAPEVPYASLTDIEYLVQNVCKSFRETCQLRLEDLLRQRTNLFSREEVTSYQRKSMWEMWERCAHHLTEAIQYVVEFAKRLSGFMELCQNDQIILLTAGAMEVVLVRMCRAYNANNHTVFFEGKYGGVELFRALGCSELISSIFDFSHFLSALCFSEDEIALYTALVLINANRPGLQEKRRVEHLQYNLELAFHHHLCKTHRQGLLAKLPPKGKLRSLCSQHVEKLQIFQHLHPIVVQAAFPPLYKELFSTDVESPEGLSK
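Drosophila S2 cells stably expressing Gal4-DBD/mouse RORγ fusion under metallothionein promoter plus UAS-luciferase; compound 1 h, then 700 uM CuSO4 induction for 20 h at ambient temperature; inhibition read as reduced luminescence.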
* = called active by the depositor; ? = inconclusive; · = no result given; [ ] = remark or other dose. The call rests on the fitted dose curve; in most records, active means well fitted curve in the direction sought with a large enough effect; inconclusive means small, poorly fitted or top-dose-only effect, or another doubt; inactive means no such curve, though single readings can be large; an effect the other way counts as inactive or inconclusive. On the % scale 0 is the no-effect control and ±100 the full control effect; potency means the concentration at half of the fitted maximal effect.

SMILES | TDP1 cell noCPT | TDP1 cell CPT | TDP1 inh | Gal4-VP16 FLuc | RORgamma inh
C=CCn1c(COc2ccccc2)nc2ccccc21 | 23µM* | ? | · | ? | ?
Cc1ccc(CNC(=O)CS(=O)(=O)c2ccccc2)cc1 | 1% | -24% | 5% | 7% | 34%
COc1ccccc1C(=O)NNC(=S)NC(=O)c1cccs1 | · | · | 3% | 0% | -3%
Cc1ccccc1-n1c(=S)[nH]c2nc3c(cc2c1=O)CCCC3 | -4% | 39% | 1% | 4.5µM* | 1.3µM*
Fc1ccc(-c2n[nH]c(=S)n2CC2CCCO2)cc1 (stereo not given) | -2% | -6% | -2% | ? | 11µM*
COc1cccc(NC(=O)Cn2cc(C(=O)c3ccc(F)cc3)c(=O)c3cc(OC)ccc32)c1 | -16% | -2% | 4% | · | ·
COc1ccc(Cl)cc1NS(=O)(=O)N1CCOCC1 | 20% | -1% | -9% | 10% | 9%
COc1ccc(OC)c(NS(=O)(=O)c2ccc(SC)cc2)c1 | 16µM* | 9.2µM* | 0% | -10% | 38%
O=C(CSc1nncn2c1cc1occc12)Nc1ccccc1C(F)(F)F | ? | ? | 5% | · | ·
CCOC(CNC(=O)c1cccn2c(=O)c3cc(Cl)ccc3nc12)OCC | 13µM* | 12µM* | 8% | 1% | -25%
COc1ccccc1Cn1c(=S)[nH]c2cc(C(=O)NCC3CCCO3)ccc2c1=O (stereo not given) | ? | ? | -1% | ? | 13µM*
CCCCn1c2ccccc2c2nnc(SCCN3CCCCC3)nc21 | 16µM* | ? | · | -17% | -2%
COc1cc(NC(=O)c2cccc([N+](=O)[O-])c2)ccc1NC(=O)c1cc2ccccc2o1 | 8.2µM* | ? | · | 0% | 3%
COc1cc(C2C3=C(COC3=O)Oc3cc4c(cc32)OCO4)cc(OC)c1O (stereo not given) | 0.65µM* | 0.15µM* | · | · | ·
COc1ccc(-c2ccc3c(N)c(C(=O)NCc4ccc(Cl)cc4)sc3n2)cc1 | 15µM* | ? | · | · | ·
Nc1c(C(=O)Nc2ccc(Cl)c(Cl)c2)sc2nc(-c3cccnc3)ccc12 | · | · | 0% | -3% | 2%
NC1=NC(=O)/C(=C/c2ccccc2OS(=O)(=O)c2ccccc2)S1 | -3% | -29% | 3% | -3% | 0%
C=CCn1c(SCC(=O)NCc2ccc3c(c2)OCO3)nc2scc(-c3ccc(F)cc3)c2c1=O | ? | ? | 4% | 0% | -25%
O=C(Nc1cccc(OC(F)(F)F)c1)C1Cc2c(-c3ccc4c(c3)OCO4)ccnc2O1 (stereo not given) | 21µM* | 16µM* | · | · | ·
CC(C)CCNc1ncnc2c1cnn2Cc1ccccc1Cl | ? | 29µM* | · | 17% | 22%
COCCN(CCOC)C(=O)c1cc2sc3ccccc3c2s1 | ? | ? | -2% | -5% | -7%
CCOC(=O)c1cnc(Nc2nc3ccccc3o2)nc1CSC(=S)N(CC)CC | 0.15µM* | 0.15µM* | 5% | 0.56µM* | 0.56µM*
NC(=O)c1nsc(C(=O)N(c2cccc(O)c2)C(C(=O)NC2CCCC2)c2ccc(Cl)cc2)c1N (stereo not given) | ? | 4% | 7% | -7% | -1%
O=C(CSCCO)Nc1ccc(C23CC4CC(CC(C4)C2)C3)cc1 | ? | -11% | -2% | 8.9µM* | -2%
O=S(=O)(c1ccccc1)N1CCC2(CC1)OCCN2S(=O)(=O)c1cccs1 | 21µM* | ? | 2% | · | ·
SMILES | TDP1 cell noCPT | TDP1 cell CPT | TDP1 inh | Gal4-VP16 FLuc | RORgamma inh
CCCCOc1ccc(C2=NC(c3cccs3)=Nc3ccc(OC)cc3N2)cc1 | ? | -26% | 9% | · | ·
COc1ccccc1N1CCN(CCCNC(=O)c2cnn(-c3ccccc3)c2C2CCN(C(=O)OC(C)(C)C)CC2)CC1 | 16µM* | 16µM* | 0% | · | ·
Cc1ccc(NC(=O)/C(C#N)=C\c2ccc(-c3ccc(Cl)cc3)o2)c(C)c1 | -97% | 12µM* | 2%[12.3 µM] | · | ·
COc1ccc(-c2csc(N(CCCN(C)C)C(=O)c3ccc(C(C)(C)C)cc3)n2)cc1 | ? | ? | 8% | ? | 18%
CC(=O)Nc1cccc(-c2ccnc3c2CC(C)(C(=O)Nc2cccc(Oc4ccccc4)c2)O3)c1 (stereo not given) | 21µM* | 16µM* | · | · | ·
CCOC(=O)/C=C1\CN(Cc2cc(OC)c(OC)c(OC)c2)S(=O)(=O)c2ccc(C(F)(F)F)cc21 | 12µM* | 23µM* | · | ? | 67%
COc1ccc(NC(=O)C2CC(c3c(F)cccc3Cl)=NO2)cc1 (stereo not given) | ? | -17% | · | 17% | 18%[1.91 µM]
Cc1cccc(C)c1OCC(O)CNC(C)C (stereo not given) | -7% | -1% | -2% | -6% | 5%
Cc1ccc2[nH]c(=O)c(CN(Cc3cccs3)Cc3nnnn3Cc3ccco3)cc2c1 | 18µM* | ? | 4% | · | ·
CCN(CC)C(=O)C1=C(C)N(Cc2ccccc2)C(=O)C(CC(=O)NCc2cccc3ccccc23)C1 (stereo not given) | 18µM* | ? | · | · | ·
CCC1=NN(C(=O)CCc2ccccc2O)C(O)(C(F)(F)F)C1 (stereo not given) | ? | -22% | 3% | ? | 10µM*
CC1Cc2ccccc2N1C(=O)CSc1nnc(-c2ccc(S(=O)(=O)N3CCOCC3)cc2)n1C (stereo not given) | ? | 16µM* | -2% | -4% | 34%
CCn1c(SCC(=O)Nc2ncc(C(F)(F)F)cc2Cl)nnc1-c1cccc(C)c1 | -5% | -2% | 0% | ? | 10µM*
CC(C)c1ccc(N2C(=O)N(Cc3cccc([N+](=O)[O-])c3)c3ccccc3S2(=O)=O)cc1 | ? | ? | 3% | · | ·
CN(CCO)c1cc(Sc2nc3ccccc3s2)c2nonc2c1[N+](=O)[O-] | 1.8µM* | 2.1µM* | 5% | 13µM* | 11µM*
O=C(Nc1cccc(S(=O)(=O)NCc2ccco2)c1)c1cc(-c2ccccc2)nc2ccccc12 | 23µM* | ? | 3% | -4% | 12%[10 µM]
Cc1cccc2c3c([nH]c12)CCNC3 | -23% | 8% | · | 7% | -3%
C#CCCCO/N=C1/[C@H]2O[C@@H]2[C@@H](O)[C@H]2[C@H]1CCn1c(=O)n(C)c(=O)n12 | · | · | 7%[21 µM] | 5%[10 µM] | 3%[10 µM]
COc1cccc(N(CC(=O)NCCN2CCOCC2)S(=O)(=O)c2ccccc2)c1 | -8% | -1% | · | · | ·
Cc1nc(C)c(CC(=O)N2CCOc3ccc(CN4CCN(c5ccccn5)CC4)cc3C2)s1 | 7.3µM* | ? | · | · | ·
C=CCn1c(C)c(C(C)=O)c(N2CCOCC2)nc1=S | -9% | -14% | 4% | -2% | ?
O=S(=O)(CCN1CCCCC1)CCS(=O)(=O)CCN1CCCCC1 | -27% | ? | · | · | ·
Cn1c(CC(=O)Nc2ccccc2F)nnc1SCC(=O)Nc1nncs1 | -8% | 5% | -11% | -1% | -11%
O=c1cc[nH]c2cccc(Cc3ccccc3)c12 | 13µM* | ? | 0% | -22% | ?
Cc1nc(-c2ccc(NC(=O)C3CCCCC3)cc2)cs1 | 21µM* | -22% | -3% | ? | ?
COc1ccc(S(=O)(=O)NCc2nc3nc(C)cc(C)n3n2)cc1 | -4% | -5% | 8% | · | ·
